Assay outcomes as filed in PubChem.
TDP1 cell CPT = qHTS for Inhibitors of human tyrosyl-DNA phosphodiesterase 1 (TDP1): qHTS in cells in presence of CPT; Potency, µM (top dose mostly 46.2 µM), without a hit: top-dose activity change, negative = growth inhibition, most hits filed as inhibitors; 420,000 compounds, 12% hits; chicken DT40 Tdp1-/-;hTDP1 cells + 20 nM CPT, ATP luminescence, 48 h; also: % is scaled to controls: 0 for no effect and ±100 for the full control effect; nearly all actives have a fitted effect of over 55% in size
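Chicken DT40 Tdp1-/- cells complemented with human TDP1, 400 cells/well, exposed to compounds plus 20 nM camptothecin for at least 48 h at 37 C; viability read as ATP content by CellTiter-Glo luminescence.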
DT40 TDP1 no CPT = qHTS for Inhibitors of human tyrosyl-DNA phosphodiesterase 1 (TDP1): qHTS in cells in absence of CPT; DT40 Tdp1-/- hTDP1 cells, no CPT, ATP luminescence, 48 h; Potency, µM (titrated, usually from 46.2 µM), without a hit: top-dose activity change, negative = growth inhibition, actives largely listed as inhibitors; 420,000 compounds, 15% hits; AID 686978, 2013; also: % is scaled to controls: 0 for no effect and ±100 for the full control effect; nearly all actives have a fitted effect of over 55% in size
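Cells were dispensed at 400 per well, compounds added by pin tool, plates incubated ≥48 hr at 37 °C, then CellTiter-Glo added for 30 min at room temperature before luminescence reading. Line: DT40 Tdp1-/- complemented with hTDP1; camptothecin omitted.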
TDP1 inh = qHTS Assay for Inhibitors of Tyrosyl-DNA Phosphodiesterase (TDP1); Potency, µM (series often up to 130 µM), inactives show top-dose activity change, negative = inhibition, actives largely listed as inhibitors; AID 485290, 2010; 350,000 compounds, 0.28% hits; recombinant TDP1, AlphaScreen DNA substrate cleavage; also: % is scaled to controls: 0 for no effect and ±100 for the full control effect; nearly all actives have a fitted effect of over 40% in size
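Enzyme-compound mixtures sat 15 min at room temperature, followed by a 5 min reaction with 15 nM final substrate and 10 min with AlphaScreen beads. Recombinant human Tdp1 was used at 1 nM final.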
ClpP mod = qHTS Assay for Activators of ClpP | 340,000 compounds, 1.9% hits | AID 651965, 2013 | ATP-dependent Clp protease proteolytic subunit (Bacillus subtilis (strain 168)), P80244 | Potency, µM (doses to about 57.5 µM), for the others: at the highest dose activity change, negative = active | purified B. subtilis ClpP, FRET peptide cleavage, 20 min; active = well fitted falling curve with a large enough effect; inconclusive = small, poorly fitted or top-dose-only effect; inactive = no such curve, though single readings can be large or run the other way; also: the source files actives as falling curves though it sought activators and does not explain the sign; nearly all actives have a fitted effect of over 65% in size
Target sequence (P80244 whole entry, looked up): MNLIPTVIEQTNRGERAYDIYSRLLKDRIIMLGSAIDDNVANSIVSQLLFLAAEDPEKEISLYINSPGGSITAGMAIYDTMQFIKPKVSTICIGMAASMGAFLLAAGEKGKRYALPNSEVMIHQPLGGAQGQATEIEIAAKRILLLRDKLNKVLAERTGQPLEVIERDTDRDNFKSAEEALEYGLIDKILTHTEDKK
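Purified B. subtilis ClpP, 10 microg/mL final in Tris/HCl pH8 with KCl, BSA, glycerol and Tween-20, cleaved an Abz/nitrotyrosine-quenched decapeptide. Fluorescence (ex 320, em 430) was read at 0 and 20 min at room temperature. Delta was normalized to 5.8 microM ADEP and DMSO/no-enzyme controls.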
Starred values were filed as active, the others as inactive; [ ] = remark or other dose. Compounds with a hit are over-represented: about 17% of the library has one in this group of screens. Unless noted, calls follow the shape of the dose curve; as a rule, active = well fitted curve in the direction sought with a large enough effect; inconclusive = small, poorly fitted or top-dose-only effect, or another doubt; inactive = no such curve, though single readings can be large; an effect the other way counts as inactive or inconclusive. Potency is read from the fitted curve at half-maximal effect.

O=C(C1CCCN(Cc2ccccc2F)C1)N1CCCCC1 (stereo not drawn) was read as TDP1 cell CPT 0.8%, DT40 TDP1 no CPT -7.9% and ClpP mod -10.7%.
Cc1cc(C(=O)Nc2sc3c(c2C#N)CCC(C)C3)cs1 (stereo not drawn) was read as TDP1 cell CPT inconclusive, DT40 TDP1 no CPT -10.6%, TDP1 inh 0.0% and ClpP mod 25.1µM*.
Screening COC(=O)c1ccc(CSc2nc3ccccc3c(=O)n2-c2ccccc2)o1 returned TDP1 cell CPT inconclusive, DT40 TDP1 no CPT inconclusive, TDP1 inh 3.0% and ClpP mod -3.4%.
`Cc1ccc(NC(c2ccc(Cl)cc2)c2nnc(-c3cccc(F)c3)o2)cc1C` (stereo not drawn) gave TDP1 cell CPT -6.0%, DT40 TDP1 no CPT inconclusive, TDP1 inh 2.5% and ClpP mod -2.3%.
CN(Cc1ccccc1)C(=O)COC(=O)c1ccc2ccccc2n1 was read as TDP1 cell CPT -11.0%, DT40 TDP1 no CPT -22.5%, TDP1 inh 2.5% and ClpP mod 2.0%.
Screening Cc1ccccc1N1CC(c2nc3ccccc3n2CCC2CCCCC2)CC1=O (stereo not drawn) returned TDP1 cell CPT 13µM*, DT40 TDP1 no CPT 10.3µM*, TDP1 inh -5.7% and ClpP mod -0.2%.
C[C@H](O)[C@@H]1CN2CCc3c([nH]c4ccccc34)[C@@H]2C[C@@H]1N(C)Cc1cc(Cl)cc(Cl)c1 was read as TDP1 cell CPT inconclusive, DT40 TDP1 no CPT 23.1µM* and ClpP mod -8.0%.
`O=C1C2C3c4ccccc4C(c4ccccc43)C2C(=O)N1Cc1ccccn1` (stereo not drawn) gave TDP1 cell CPT 23.1µM*, DT40 TDP1 no CPT 23.1µM* and TDP1 inh 2.6%.
Screening CCN1CCN(c2ccc(S(=O)(=O)N3CCCCC3)cc2NC(=O)/C=C/c2ccc(F)cc2)CC1 returned TDP1 cell CPT inconclusive, DT40 TDP1 no CPT inconclusive and ClpP mod 0.6%.
For Cc1cccc(-n2c(O)c(C=NC3CCS(=O)(=O)C3)c3ccccc3c2=O)c1 (stereo not drawn) the results were TDP1 cell CPT 13µM*, DT40 TDP1 no CPT inconclusive, TDP1 inh -9.9% and ClpP mod -2.3%.
`O=C(CCCOc1ccc(Cl)cc1Cl)Nc1ccncc1` gave TDP1 cell CPT inconclusive, DT40 TDP1 no CPT inconclusive, TDP1 inh 0.7% and ClpP mod -0.6%.
`Cc1ccccc1C(=O)Nc1cc(S(=O)(=O)N2CCCCC2)ccc1N1CCN(C)CC1` gave TDP1 cell CPT -10.1%, DT40 TDP1 no CPT -43.8%, TDP1 inh 5.6% and ClpP mod 1.9%.
For Cc1ccc(-c2csc(NC(=O)c3ccccc3F)c2C(=O)O)cc1 the results were TDP1 cell CPT inconclusive, DT40 TDP1 no CPT 20.6µM* and ClpP mod -1.7%.
Screening O=C(CN1C(=O)NC2(CCCC2)C1=O)N1CCN(c2cccc(C(F)(F)F)c2)CC1 returned TDP1 cell CPT inconclusive, DT40 TDP1 no CPT 20.6µM*, TDP1 inh 1.1% and ClpP mod -1.4%.
`CC(=O)c1cc2c(s1)c1cnn(Cc3ccccc3F)c(=O)c1n2C` gave TDP1 inh -0.5%.
CCN(CC)c1c(C)nc2ccc(C(=O)NCc3ccc4c(c3)OCO4)cn12 was read as TDP1 cell CPT -12.7%, DT40 TDP1 no CPT inconclusive and ClpP mod 0.4%.
`COc1ccc(-n2cc(CN3CCCC3)c(-c3cccc(F)c3)n2)cc1` gave TDP1 cell CPT inconclusive, DT40 TDP1 no CPT 20.6µM* and TDP1 inh 4.8%.
Screening CN(c1ccc(-c2csc(NC(=O)C3CC(=O)N(Cc4ccco4)C3)n2)cc1)S(C)(=O)=O (stereo not drawn) returned TDP1 cell CPT inconclusive, DT40 TDP1 no CPT -16.1%, TDP1 inh 1.2% and ClpP mod -10.1%.
For Cc1ccc(NC2=C/C(=N/S(=O)(=O)c3cccs3)c3ccccc3C2=O)cc1C the results were TDP1 cell CPT inconclusive, DT40 TDP1 no CPT 7.31µM*, TDP1 inh 5.3% and ClpP mod -5.9%.
